# Reference: PubChem BioAssay
# Values joined by “and” are separate entries in the source; they are usually repeats but may differ in a detail not shown here. Identical values can stand only once. Inconclusive results are not listed. For part of these data: Measured potencies and affinities stand elsewhere. Active and inactive are the calls of the source. Unless noted, the limit is not given here; nearly all actives have AC50 up to about 26 µM.
# Legend:
# [1] = viability loss in pontine glioma line – cell-based, SU-DIPG-XIII, MIPE5.0, CellTiter-Glo, qHTS, dose response (AID 1347064; cut-off not given, nearly all actives have AC50 up to about 23 µM;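 as to AC50: cells exposed to compound for 48 hours before the viability read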); settings: CellTiter-Glo ATP luminescence
# [2] = viability loss in pontine glioma line – cell-based, SU-DIPG-XXV, MIPE5.0, CellTiter-Glo, qHTS, dose response (AID 1347065); settings: CellTiter-Glo ATP luminescence;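 also: cells exposed to compound for 48 hours before ATP readout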
# [3] = viability loss in pontine glioma line – cell-based, SU-DIPG-IV, MIPE4.0, CellTiter-Glo, qHTS, dose response (AID 1347063; cut-off not given, nearly all actives have AC50 up to about 30 µM;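 also: compound exposure lasted 48 hours before the viability readout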); settings: CellTiter-Glo ATP luminescence
# [4] = JHH-DIPG-1 glioma cell viability, MIPE5.0 library, CellTiter-Glo luminescence, qHTS (AID 1347067); settings: JHH-DIPG-1 glioma viability, CellTiter-Glo ATP luminescence;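 also: cells exposed to compound for 48 hours before readout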
# [5] = compounds altering HSF1 focus formation in cells – imaging, Selleck Cancer Library (AID 1347162; in the data active = plate-normalised HSF1 focus index below about 0.46); settings: human cells, HSF1 nuclear foci imaging, at 10 µM; SSMD: measured here: HSF1 foci SSMD mean; cell count: measured here: cell number; plate-normalised HSF1 focus index: stronger effect = lower value
# [6] = blockers of polyQ-driven CASP3 activation – cell-based (AID 1583); settings: polyglutamine-induced caspase-3 activation, cell assay; stronger effect = higher value;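 tested at 10 µM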
# [7] = yeast 75Q aggregation reduction – 75Q-TubU reporter (AID 1593); settings: Yeast 75Q polyglutamine aggregation reporter
# [8] = restoration of touch response, mutant HTT neurons – whole organism, C. elegans mechanosensory neurons, N-terminal huntingtin (AID 1599); settings: C. elegans polyQ-huntingtin mechanosensory neurons, stronger effect = higher value
# [9] = blockers of cytochrome c efflux from mitochondria – biochemical, purified mitochondria (AID 1603); settings: stronger effect = lower value;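 also: mouse liver mitochondria challenged with calcium chloride; signal normalized to the plate average as 100%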
# [10] = polyglutamine aggregate formation blockers (AID 1604); settings: polyglutamine-induced protein aggregation inhibition assay; stronger effect = higher value; tested at 2.5 µM
# [11] = glutamate transport activators, MN-1 cells, MN-1 cell line (AID 1612); settings: MN-1 motor neuron cells, stronger effect = higher value;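 also: tested at 1 µM final; 0% = mean of DMSO vehicle wells on each plate; positive means more glutamate uptake than control and negative means less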
# [12] = GFP-Q80 aggregate reduction, neuronal-like cells, cell-based, NGF-treated PC12, GFPQ80 (AID 1614); settings: PC12 NGF-treated GFP-polyQ80 inclusion reduction;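 also: lower means fewer inclusions and 0 means no inclusions at all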
# [13] = 75Q-TubH aggregate inhibition, S. cerevisiae, yeast (AID 1616); settings: S. cerevisiae 75Q-TubH polyglutamine aggregation suppression; stronger effect = higher value
# [14] = viability loss in pontine glioma line – cell-based, JHH-DIPG-1, MIPE4.0, CellTiter-Glo, qHTS, dose response (AID 1347062; cut-off not given, nearly all actives have AC50 up to about 27 µM;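 as to AC50: cells exposed to compound for two days before readout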); settings: JHH-DIPG-1 viability, CellTiter-Glo ATP luminescence
# [15] = growth inhibition of DIPG cells – cell-based, MIPE5.0 library, qHTS (AID 1347068; cut-off not given, nearly all actives have IC50 up to about 30 µM;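 as to IC50: cells exposed to compound for 48 hours before viability readout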); settings: SU-DIPG-XXV viability
# [16] = viability loss with induced miR-34 in A549 – imaging, A549 dox-inducible miR-34, nuclei and caspase counts, primary screen (AID 1347080;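 active = compounds whose cell count with miR-34 switched on is under 0.7 times the count with it off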); settings: A549 miR-34 inducible, Hoechst nuclei count, 48 h
# [17] = blockers of cellular phospholipid synthesis – cell-based, LOPAC library, screen 4, primary screen (AID 1347384; call rule not given here); settings: animal cells, phospholipid biosynthesis inhibition screen; at 10 µM
# [18] = galactose survival enhancers in mitochondrial complex I cybrids – cell-based, galactose medium, ATP luminescence, primary screen (AID 1645843;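 active = z-score of at least 1.8 in each of two replicates, scored against plate mean and spread of sample wells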;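 also: positive z means more ATP and so rescue of galactose-driven cybrid death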); settings: complex I mutant cybrid cells, 72 h, stronger effect = higher value
# [19] = target: NAD(+) hydrolase SARM1 (Homo sapiens) (UniProt Q6SZW1); assay: blocking NAD cleavage by SARM1 SAM-TIR – cell lysate, NAD-Glo luminescence (AID 1508614;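 active = compound whose remaining NAD level is above about 45 nM, limit read from the data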;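 also: higher remaining NAD means stronger inhibition of SARM1 NADase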); settings: SAM-TIR HEK293T lysate NADase, at 1 µM, stronger effect = higher value
# [20] = P. berghei load reduction in hepatocytes – cell-based, HepG2, luciferase luminescence, HepG2 viability, primary screen (AID 624349; in the data active = parasite load remaining mostly below about 12%, no sharp cut-off; inactive = mostly above about 10%;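 also: 100% = mean of DMSO negative control wells on the same plate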); settings: P. berghei liver stage in HepG2, luciferase luminescence, concentration not given here; parasite load remaining: stronger effect = lower value; viability: measured here: HepG2 viability without parasites
# [21] = system: Hepatitis C virus NS3 helicase; assay: blockers of NS3h binding to ssDNA – biochemical, fluorescence polarization, LOPAC1280 library, primary screen (AID 687035; in the data active = inhibition above about 37%); settings: Purified HCV NS3 helicase, Cy5-dT15 ssDNA binding fluorescence polarization; stronger effect = higher value; concentration not given here
# [22] = compounds altering Cy5-DNA-NS3h complex signal – biochemical, LOPAC1280, artefact control for HCV NS3 helicase inhibitor project (AID 687037; call rule not given here); settings: Cy5-DNA-NS3h complex fluorescence interference counterscreen
# [23] = stronger effect = lower value, cell number ratio, induced over uninduced
# [24] = measured here: relative caspase fold change +Dox/-Dox
# [25] = measured here: total cells with miR-34 induction, stronger effect = lower value
# [26] = measured here: total cells without miR-34 induction
# Sequence of NAD(+) hydrolase SARM1 (Homo sapiens) (Q6SZW1 whole entry, looked up): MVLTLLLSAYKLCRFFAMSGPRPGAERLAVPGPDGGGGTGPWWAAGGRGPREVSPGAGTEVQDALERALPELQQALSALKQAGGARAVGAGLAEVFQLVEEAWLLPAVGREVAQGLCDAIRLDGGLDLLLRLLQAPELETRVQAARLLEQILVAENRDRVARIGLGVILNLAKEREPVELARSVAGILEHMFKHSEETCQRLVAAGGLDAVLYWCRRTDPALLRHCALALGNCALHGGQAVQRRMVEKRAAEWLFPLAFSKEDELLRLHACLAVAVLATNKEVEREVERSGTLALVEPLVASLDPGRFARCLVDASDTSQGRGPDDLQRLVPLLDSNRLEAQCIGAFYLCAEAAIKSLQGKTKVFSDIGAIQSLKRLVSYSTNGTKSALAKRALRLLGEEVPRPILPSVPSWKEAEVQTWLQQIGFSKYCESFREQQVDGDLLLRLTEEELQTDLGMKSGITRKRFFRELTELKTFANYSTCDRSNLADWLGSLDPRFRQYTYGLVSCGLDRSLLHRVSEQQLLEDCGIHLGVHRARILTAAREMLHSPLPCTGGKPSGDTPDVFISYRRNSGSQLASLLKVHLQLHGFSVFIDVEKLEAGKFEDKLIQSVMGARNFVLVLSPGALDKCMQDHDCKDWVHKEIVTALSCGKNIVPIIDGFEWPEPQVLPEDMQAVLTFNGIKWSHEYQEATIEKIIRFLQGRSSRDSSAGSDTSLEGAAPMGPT
smiles,measurement,setting,value
Cc1c(C(=O)N2CCOc3ccc(-c4ccc(N)nc4)cc3C2)ccc(S(C)(=O)=O)c1F,AC50,[1],2.95 µM (active)
same,AC50,[2],4.17 µM (active)
Cc1c(C)n(Cc2ccc(-c3ccccc3C(=O)O)cc2)c2ccc(C(=O)N[C@@H](C)c3ccc([N+](=O)[O-])cc3)cc12,AC50,[3],0.0372 µM (active)
Cc1c(C(=O)Nc2ccc(N3C[C@@H](C)O[C@@H](C)C3)nc2)cccc1-c1ccc(OC(F)(F)F)cc1,AC50,[3],20.9 µM (active)
same,AC50,[2],20.9 µM (active)
same,AC50,[4],23.5 µM (active)
same,SSMD,[5],-6.97
same,cell count,[5],6140
same,plate-normalised HSF1 focus index,[5],0.637 (inactive)
COc1ccc2c(c1OC)C(=O)OC2[C@H]1c2c(cc3c(c2OC)OCO3)CCN1C (stereo partly drawn),inhibition,[6],-3.24%
same,score,[7],1.28
same,rescue above control,[8],-2.5
same,cytochrome c release ratio,[9],0.93
same,inhibition of aggregation,[10],66.2%
same,glutamate uptake change,[11],-10.2%
same,inclusion score,[12],2
same,aggregation suppression score,[13],1.38
same,AC50,[14],1.87 µM (active)
CN(C)C(=O)[C@H](O)[C@H](Cc1ccccc1)NC(=O)c1cc2cc(Cl)ccc2[nH]1,AC50,[3],4.18 µM (active)
same,outcome,[1],inactive
same,outcome,[2],inactive
same,outcome,[4],inactive
same,outcome,[15],inactive
same,fold change,[16]; [23],0.925 (inactive)
same,fold change,[16]; [24],1.42
same,cell count,[16]; [25],8280
same,cell count,[16]; [26],8950
same,outcome,[17],inactive
same,z-score,[18],3.02 (active)
CO/N=C(/C(=O)N[C@@H]1C(=O)N2C(C(=O)O)=C(CSC(=O)c3ccco3)CS[C@H]12)c1csc(N)n1,AC50,[3],23.5 µM (active)
same,remaining NAD,[19],10 nM (inactive)
COc1c(Cl)cc2c([nH]c3cnccc32)c1NC(=O)c1cccnc1C,AC50,[3],2.96 µM (active)
O=C1NC(=O)/C(=C/c2ccc(-c3ccc(F)cc3O)o2)S1,parasite load remaining,[20],10.7% (active)
same,viability,[20],62.9%
same,inhibition,[21],0% (inactive)
same,fluorescence ratio (interference),[22],1 (inactive)
same,outcome,[14],inactive
same,outcome,[4],inactive
same,fold change,[16]; [23],1.04 (inactive) and 0.983 (inactive)
same,fold change,[16]; [24],2.12 and 0.302
same,cell count,[16]; [25],6690 and 5950
same,cell count,[16]; [26],6460 and 6050
same,outcome,[17],inactive
same,z-score,[18],1.31 (inactive)
CO[C@H]1C[C@@H]2CC[C@@H](C)[C@@](O)(O2)C(=O)C(=O)N2CCCC[C@H]2C(=O)O[C@H]([C@H](C)C[C@@H]2CC[C@@H](OCCO)[C@H](OC)C2)CC(=O)[C@H](C)/C=C(/C)[C@@H](O)[C@@H](OC)C(=O)[C@H](C)C[C@H](C)/C=C\C=CC=C1C,AC50,[3],8.33 µM (active)
same,AC50,[2],23.5 µM (active)
same,AC50,[4],29.5 µM (active)
same,IC50,[15],23.5 µM (active)
